This excerpt belongs to a sample that is enriched for hits.
GIRK2 activator = GIRK2 channel activators by thallium flux; P48051; HEK293 GIRK2/NPY4 cells, thallium flux fluorescence; activation (% efficacy), % for hits at 37.5 µM; 34,000 tested, under 10 active; AID 1259324;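 active = primary screen hit, no activity in plain HEK293 cells, and in GIRK2-only cells above 5% efficacy rising with concentration; inactive = the rest, including fluorescent compounds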;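 note: efficacy is normalized control-subtracted fluorescence 15 s after thallium addition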
Target sequence (P48051 whole entry, looked up): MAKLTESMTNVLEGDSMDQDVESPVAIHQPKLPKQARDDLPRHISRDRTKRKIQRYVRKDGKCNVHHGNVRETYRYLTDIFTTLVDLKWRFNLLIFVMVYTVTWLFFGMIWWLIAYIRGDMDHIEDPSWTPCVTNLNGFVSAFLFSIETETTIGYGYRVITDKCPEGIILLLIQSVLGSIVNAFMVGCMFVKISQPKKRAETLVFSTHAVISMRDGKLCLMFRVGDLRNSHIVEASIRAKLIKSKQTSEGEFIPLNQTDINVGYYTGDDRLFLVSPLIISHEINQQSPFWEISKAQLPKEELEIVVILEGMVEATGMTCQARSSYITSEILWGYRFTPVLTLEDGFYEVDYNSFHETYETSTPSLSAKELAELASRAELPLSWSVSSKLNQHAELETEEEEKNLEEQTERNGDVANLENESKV
AMPAR-TARP mod = GluA2-stargazin AMPA receptor complex modulation; O88602+P19491; HEK293 GluA2+stargazin, membrane potential dye (FDSS), glutamate EC50; hits were called plate by plate, in both directions; calls only at 30 µM; hit rate 3.5% among 40,000;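 active = any of four per-well response measures lying three or more SD from its plate-wide compound average, in either direction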
Calls only; ! = not active in a repeat.

`CCCN1C(=O)NC2(CCN(C(=O)c3cccs3)CC2)C1=O` gave GIRK2 activator inactive and AMPAR-TARP mod inactive.
`O=C(Nc1ccc2scnc2c1)c1cc2cc([N+](=O)[O-])ccc2s1` gave GIRK2 activator inactive and AMPAR-TARP mod inactive.
For CCOc1ccc(C(=O)NCC(c2ccc(F)cc2)N2CCOCC2)cc1OCC (stereo not drawn) the results were AMPAR-TARP mod inactive.
CCOc1ccc2ccccc2c1C(=O)NCC(c1cccs1)N(C)C (stereo not drawn) was read as GIRK2 activator inactive and AMPAR-TARP mod active.
For O=C(Cn1cnc2nc(N3CCOCC3)ncc2c1=O)Nc1cc(F)cc(F)c1 the results were GIRK2 activator inactive and AMPAR-TARP mod inactive.
For Cc1ccc(-n2ncc3c(=O)n(CC(=O)N4CCc5ccccc54)cnc32)c(C)c1 the results were AMPAR-TARP mod active.
`Cc1cc(C)n(-c2cc(N3CCCC(C(=O)NCc4ccco4)C3)ncn2)n1` (stereo not drawn) gave GIRK2 activator inactive and AMPAR-TARP mod active.
CCc1nnc(NC(=O)CSc2c(CC(C)C)cnc3c2c(=O)n(C)c(=O)n3C)s1 was read as AMPAR-TARP mod inactive.
`Cc1ccc(OCCCCn2c(CNC(=O)c3ccco3)nc3ccccc32)cc1` gave GIRK2 activator inactive.
Screening O=C(NCC(c1ccco1)N1CCOCC1)NC1CCCCC1 (stereo not drawn) returned GIRK2 activator inactive and AMPAR-TARP mod inactive.
`Cc1ccccc1C(=O)NCC(O)(c1ccccc1)C1CC1` (stereo not drawn) gave AMPAR-TARP mod inactive.
Screening COc1ccc(CCC(=O)N(Cc2ccsc2)C2CC2)cc1 returned GIRK2 activator inactive.
Screening O=C(/C=C/c1ccccc1Cl)Nc1ccc2c(c1)C(=O)N1CCCCC1CCO2 (stereo not drawn) returned GIRK2 activator inactive and AMPAR-TARP mod inactive.
`CCOC(=O)C1=C(C)NC(=O)NC1c1ccc(OC)cc1` (stereo not drawn) gave AMPAR-TARP mod inactive.
CCn1ccc(C(=O)N2CC(=O)Nc3ccccc32)n1 was read as GIRK2 activator inactive.
For CCn1c(SCC(=O)N2CCCC2)nnc1-c1cn(C)nc1OC the results were GIRK2 activator inactive and AMPAR-TARP mod inactive.
For CCN(CC)CCn1c(SCC#N)nc2cc(C(=O)OC)ccc2c1=O the results were GIRK2 activator inactive and AMPAR-TARP mod active!.
For Cc1cc(C(=O)Nc2cccc(N3CCCC3=O)c2)ccc1[N+](=O)[O-] the results were GIRK2 activator inactive and AMPAR-TARP mod active.
`COc1ccc(Cl)cc1C(=O)Nc1nnc(-c2ccnn2C(C)C)o1` gave GIRK2 activator inactive and AMPAR-TARP mod active.
For COc1cc([N+](=O)[O-])ccc1NC(=O)c1ccc(=O)n(Cc2ccccc2)c1 the results were GIRK2 activator inactive and AMPAR-TARP mod active.
Screening COc1cccc(S(=O)(=O)Nc2ccc(Nc3cc(-n4ccnc4)ncn3)cc2)c1 returned GIRK2 activator inactive and AMPAR-TARP mod inactive.
`COc1cc(S(=O)(=O)N2CCN=C2c2ccccc2)ccc1F` gave AMPAR-TARP mod inactive.
Screening Cc1ccnc(NC(=O)Cc2cc(-c3ccccc3F)on2)c1 returned GIRK2 activator inactive and AMPAR-TARP mod active.
COc1ccc(CC(=O)Nc2cc(C3CC3)nn2-c2nc(C(C)C)cc(=O)[nH]2)cc1OC was read as GIRK2 activator inactive and AMPAR-TARP mod inactive.
Screening COc1ccc(Cl)cc1NC(=O)C1CN(C(C)=O)C1 returned GIRK2 activator inactive and AMPAR-TARP mod inactive.
For COc1ccc(CCNC(=O)NCc2cnn3ccccc23)cc1 the results were GIRK2 activator inactive.
COc1cccc(NC(=O)c2ccc(S(=O)(=O)N(C)C3CCCC3)cc2)c1 was read as AMPAR-TARP mod inactive.
O=C(NCCc1ccccc1)NCC1CCN(C(=O)COc2ccccc2)CC1 was read as GIRK2 activator inactive and AMPAR-TARP mod inactive.
Screening CNC(=O)C1Cc2ccccc2N1C(=O)Nc1ccc(OC)c(OC)c1 (stereo not drawn) returned GIRK2 activator inactive and AMPAR-TARP mod inactive.
For Cc1ccc(S(=O)(=O)N2CCCc3cc(NC(=O)Oc4ccccc4)ccc32)cc1 the results were AMPAR-TARP mod active.
N#Cc1ccccc1Cn1cc(-c2nc(-c3cnccn3)no2)ccc1=O was read as GIRK2 activator inactive and AMPAR-TARP mod active.
CC(C)c1ccc(NC(=O)C(=O)NCC2(c3cccs3)CCOCC2)cc1 was read as GIRK2 activator inactive.
For Cc1ccc(S(=O)(=O)N2CCN(c3ccc4nnc(C)n4n3)CC2)cc1C the results were GIRK2 activator inactive and AMPAR-TARP mod active.
Cc1ccc(S(=O)(=O)N2CCCc3ccc(NS(=O)(=O)c4ccccc4)cc32)cc1 was read as GIRK2 activator inactive and AMPAR-TARP mod active.
O=C(NCC1(O)CCc2ccccc21)Nc1cccc(C(F)(F)F)c1 (stereo not drawn) was read as GIRK2 activator inactive and AMPAR-TARP mod active.
Screening COC(=O)/C=C1\S/C(=N\Nc2nc(C)cc(C)n2)N(c2ccccc2)C1=O returned AMPAR-TARP mod active.
For COc1ccc(CC(=O)N2CCN(c3ccc(Nc4ccccn4)nn3)CC2)cc1 the results were GIRK2 activator inactive and AMPAR-TARP mod inactive.
Cc1cc(C)c(NC(=O)Cn2c(=O)n(C3CC3)c(=O)c3nscc32)c(C)c1 was read as GIRK2 activator inactive and AMPAR-TARP mod inactive.
CC(C)(C)n1ncc2c(=O)n(NC(=O)C(c3ccccc3)c3ccccc3)cnc21 was read as GIRK2 activator inactive and AMPAR-TARP mod inactive.
Screening O=C(Nc1sc2c(c1-c1nc3ccccc3s1)CCCC2)c1ccc(C(=O)c2ccccc2)cc1 returned AMPAR-TARP mod inactive.
For COc1ccc(S(=O)(=O)N2CCN(Cc3nnnn3-c3ccccc3)CC2)cc1OC the results were GIRK2 activator inactive and AMPAR-TARP mod inactive.
For CCC(CC)C(=O)Nc1cc(C)nn1-c1nc2c(cnn2-c2cccc(C)c2)c(=O)[nH]1 the results were GIRK2 activator inactive and AMPAR-TARP mod active.
Screening O=C(C1CN(c2nc3c(F)cccc3s2)C1)N1CCN(c2ccc(C(F)(F)F)cn2)CC1 returned GIRK2 activator inactive and AMPAR-TARP mod inactive.
For CC1C(=O)NCCN1C(=O)CCCSc1ccc(F)cc1 (stereo not drawn) the results were GIRK2 activator inactive.
`CCOC(=O)Cn1c(=O)c2c(nc3n(-c4cc(OC)ccc4OC)c(C)cn23)n(C)c1=O` gave AMPAR-TARP mod inactive.
CCc1ccccc1NC(=O)Cn1c(=O)n(C2CC2)c(=O)c2nscc21 was read as GIRK2 activator inactive and AMPAR-TARP mod active.
`O=c1cc(-c2ccccc2)nc(SCc2nc(-c3cccs3)no2)[nH]1` gave AMPAR-TARP mod inactive.
COc1ccc(CCNC(=O)CC2CCCCN2S(=O)(=O)c2ccc(Cl)cc2)cc1 (stereo not drawn) was read as AMPAR-TARP mod active.
COc1ccc(N2CCN(c3nc4c(c(=O)[nH]c(=O)n4C)n3CC(=O)c3ccccc3)CC2)cc1 was read as AMPAR-TARP mod inactive.

Screening data (PubChem)
